{
  "source": "ChEMBL document CHEMBL4513216",
  "about": "“Probing the Open Global Health Chemical Diversity Library for Multistage-Active Starting Points for Next-Generation Antimalarials” (ACS Infect Dis, 2020)",
  "note": "The whole screen tested about 68,000 compounds, of which about 2,700 (4%) showed an effect of 50% or more. Only a selection was taken, and strong results are over-represented in it overall.",
  "data": [
    {"tested_on": "Plasmodium berghei", "experiment": "Screen against P. berghei liver stage (PbLuc), transformed with Luciferase, at 2uM", "type": "functional, HepG2", "settings": "tested at 2 uM", "units": {"INHIBITION": "%"}, "values": [
      {"smiles": "CN(C)c1nccc(C2CN(S(C)(=O)=O)C2)n1", "INHIBITION": 40.78},
      {"smiles": "Cc1ccc(CN2CC[C@H]3OCC[C@@]3(COCC(=O)N(C)C)C2)s1", "INHIBITION": -14.52},
      {"smiles": "Cc1ccc(CCC(=O)N2CCOCC2c2ncon2)c(C)c1", "note": "(configuration not stated)", "INHIBITION": 35.23},
      {"smiles": "Cc1ccc(Oc2cc(F)ccc2O[C@@H]2CCC[C@@H](N)[C@H]2O)cc1", "INHIBITION": 6.13},
      {"smiles": "CCc1c(C)nn2c(O)cc(C3CCN(C(=O)C4CC4)C3)nc12", "note": "(configuration not stated)", "INHIBITION": 11.53},
      {"smiles": "CC(=O)N(Cc1noc(C2CC2)n1)C1CCN(Cc2nccn2C)C1", "note": "(configuration not stated)", "INHIBITION": -27.69},
      {"smiles": "CN1CCCN(C[C@@H]2CN(c3nc(C(N)=O)cs3)C[C@@H]2CO)CC1", "INHIBITION": 19.56},
      {"smiles": "Cc1cccc(CN2CCO[C@H]3[C@@H](OCc4ccncc4)CC[C@@H]32)n1", "INHIBITION": 15.78},
      {"smiles": "CCNc1c(NC(=O)NCCOC)c(=O)oc2ccccc12", "INHIBITION": -25.41},
      {"smiles": "COCCn1cncc1CN1CCCC(C(=O)Cc2ccccc2)C1", "note": "(configuration not stated)", "INHIBITION": 58.09},
      {"smiles": "CC(C)CN1C(=O)CO[C@@H]2CNC[C@H]21", "INHIBITION": 70.31},
      {"smiles": "O[C@H]1Cc2ccccc2[C@H]1Nc1ncccc1C(F)(F)F", "INHIBITION": -12.95},
      {"smiles": "O=C1CCC2(CCCN(c3ncc(Cl)cc3F)C2)CN1CC1CC1", "note": "(configuration not stated)", "INHIBITION": -31.23},
      {"smiles": "Cc1ccnc(OC[C@]23COC[C@H]2CN(C(=O)Cc2ccsc2)C3)n1", "INHIBITION": 11.1},
      {"smiles": "Cc1ccc(C2COCCN2C(=O)c2cccc(N(C)C)c2)o1", "note": "(configuration not stated)", "INHIBITION": 43.34},
      {"smiles": "O=C(NCc1cc(-c2ccccc2)no1)NC1CCCCNC1=O", "note": "(configuration not stated)", "INHIBITION": 65.38},
      {"smiles": "O=C(c1ccc(F)c(F)c1)N1CCC(Cn2cc(CO)nn2)CC1", "INHIBITION": 20.91},
      {"smiles": "Cc1ccc([C@@H]2CN(C(=O)c3cc[nH]c3)C[C@H]2NC(=O)C2CC2)cc1", "INHIBITION": -12.67},
      {"smiles": "Cn1ccnc1CN1CCN(CC(O)c2cccc(F)c2)CC1", "note": "(configuration not stated)", "INHIBITION": -0.3},
      {"smiles": "O=C(N1CCCC1)N1CCC[C@]2(C[C@@H](OCc3ccncc3)CO2)C1", "INHIBITION": -12.23},
      {"smiles": "O=c1[nH]c(COc2ccc(Cl)cc2)nc2c1CCNC2", "INHIBITION": 12},
      {"smiles": "CCc1cc(N2CCC(n3cc(C(=O)NCC(C)C)nn3)CC2)ncn1", "INHIBITION": -71.68},
      {"smiles": "NC1CCCCN(Cc2ccccc2CS(=O)(=O)c2ccccc2)C1", "note": "(configuration not stated)", "INHIBITION": 21.97},
      {"smiles": "CS(=O)(=O)c1nccn1Cc1ccncc1", "INHIBITION": -52.32},
      {"smiles": "CCn1c(CC2CCN(C(=O)c3cc(CC(C)C)on3)CC2)n[nH]c1=O", "INHIBITION": 55.25},
      {"smiles": "CCCNC(=O)c1cc2c(nc1O)CCC(C)C2", "note": "(configuration not stated)", "INHIBITION": 44.39},
      {"smiles": "CC(C)N(C)Cc1cc(=O)n2c(n1)CN(C(=O)c1ccnnc1)CCC2", "INHIBITION": 25.92},
      {"smiles": "NC(=O)CN1CCCC1c1ccccc1Br", "note": "(configuration not stated)", "INHIBITION": -43.18},
      {"smiles": "CCN(Cc1cnc(NCc2ccccc2)nc1)C1CCS(=O)(=O)C1", "note": "(configuration not stated)", "INHIBITION": -30.2},
      {"smiles": "COCCS(=O)(=O)c1ncc(CN(C)C)n1Cc1ccccc1", "INHIBITION": 29.41},
      {"smiles": "Cc1nnc(CN2CCOC(c3ccc(Cl)cc3)C2)o1", "note": "(configuration not stated)", "INHIBITION": 57.75},
      {"smiles": "COc1cccc(-c2n[nH]cc2C(=O)NC(C)c2n[nH]c(C)n2)c1", "note": "(configuration not stated)", "INHIBITION": 64.2},
      {"smiles": "CCn1nc(C)c(CNC(=O)c2nnc3ccccc3n2)c1C", "INHIBITION": 70.37},
      {"smiles": "CC(C)c1cnc(CN(C)C2CCN(CCc3cnn(C)c3)C2)o1", "note": "(configuration not stated)", "INHIBITION": 5.59},
      {"smiles": "CO[C@H]1CN(C(=O)c2cc3ccccc3[nH]2)CC[C@H]1N", "INHIBITION": 13.24},
      {"smiles": "O=C(c1c[nH]c(=O)[nH]c1=O)N1CCCC(c2cnccn2)C1", "note": "(configuration not stated)", "INHIBITION": -15.93},
      {"smiles": "CCn1cc(C(=O)N2CCCC(c3noc(C)n3)C2)cn1", "note": "(configuration not stated)", "INHIBITION": 31.46},
      {"smiles": "CCCN1CCC(c2nc3ccc(NCc4ccccc4)cn3n2)CC1", "INHIBITION": 54.65},
      {"smiles": "COc1cc2[nH]c(=O)c(CN3CCC[C@@H]3C(N)=O)cc2c(OC)c1OC", "INHIBITION": -30.15},
      {"smiles": "CNC(=O)C1(N2CCC[C@H]2C(=O)NC2CCCCC2)CCOCC1", "INHIBITION": 20.87},
      {"smiles": "COCCn1c2c(ccc1=O)CCN(C(=O)CC1CC1)CC2", "INHIBITION": -13.68},
      {"smiles": "Cc1ccsc1C(=O)N1CCCN(Cc2cscn2)CC1", "INHIBITION": 29.12},
      {"smiles": "Cc1noc(COCC(=O)N2CCCC(c3nccs3)C2)n1", "note": "(configuration not stated)", "INHIBITION": -7.96},
      {"smiles": "COc1cccc(OCC(=O)NS(=O)(=O)c2cccnc2)c1", "INHIBITION": 11.09},
      {"smiles": "O=C1CCCc2cc(-c3csc(CCN4CCOC4=O)n3)ccc2N1", "INHIBITION": 33.01},
      {"smiles": "CCN(CC)c1ncc(Cl)c(C(=O)NC2CC2)n1", "INHIBITION": 26.8},
      {"smiles": "CC1=C[C@@H](CC#N)[C@H](C(C)C)C[C@H]1CC(=O)N1CCN(C)CC1", "INHIBITION": 62.8},
      {"smiles": "O=C1NCCCCC1NC(=O)N1CCCc2cc(F)ccc21", "note": "(configuration not stated)", "INHIBITION": -30.43},
      {"smiles": "Cc1cc(C(=O)N2CC[C@@H](O)[C@@H]2Cc2ccccc2)no1", "INHIBITION": 19.42},
      {"smiles": "COC(=O)C(C)(C)NC(=O)C1CC(=O)N(CC(C)C)C1", "note": "(configuration not stated)", "INHIBITION": 49.16},
      {"smiles": "O=C(Cc1ccc2c(c1)OCCO2)N1CCCC(n2cccn2)C1", "note": "(configuration not stated)", "INHIBITION": 56.12},
      {"smiles": "O=C(NCC1CCOCC1)c1cc(-c2ccncc2)c2cnccc2n1", "INHIBITION": 10.89},
      {"smiles": "CCC(=O)N1CCCC(c2cc(Nc3ncccn3)nc(C)n2)C1", "note": "(configuration not stated)", "INHIBITION": 11.08},
      {"smiles": "O=C1CCC(c2nc(C3CCNCC3)no2)N1", "note": "(configuration not stated)", "INHIBITION": -6.77},
      {"smiles": "COc1ccccc1CC(=O)N1CCC(NCc2ccccn2)CC1", "INHIBITION": 57.64},
      {"smiles": "CN(C)CCN1C[C@@H]2OCCN(Cc3cnn(C)c3)[C@@H]2C1", "INHIBITION": 33.4},
      {"smiles": "O=C1N(CC2CC2)CCC12CCCN(c1ncc(F)cn1)C2", "note": "(configuration not stated)", "INHIBITION": -14.61},
      {"smiles": "Cc1n[nH]c2ncc(CNC3CCCN(c4ncccn4)C3)cc12", "note": "(configuration not stated)", "INHIBITION": 42.17},
      {"smiles": "Fc1ccccc1CN1CCCN(c2ccc3cc[nH]c3n2)CC1", "INHIBITION": -1.87},
      {"smiles": "CN(CCCNC(=O)NCc1ccncc1)CC(F)(F)F", "INHIBITION": 21.71},
      {"smiles": "COc1cccc(S(=O)(=O)NC(=O)COC2CCCCC2)c1", "INHIBITION": -1.02},
      {"smiles": "COc1c(F)ccc(C(=O)N2CC[C@H](CO)[C@@H](O)C2)c1F", "INHIBITION": -15.37},
      {"smiles": "c1cc2nccc(CC3CCCN(C4CCOCC4)CC3)c2cn1", "note": "(configuration not stated)", "INHIBITION": 24.56},
      {"smiles": "O=C(NCC1CCC2(CCNCC2)O1)C1CC1", "note": "(configuration not stated)", "INHIBITION": 24.36},
      {"smiles": "Cn1cccc1C(=O)OCCNC(=O)c1ccccc1", "INHIBITION": -9.17},
      {"smiles": "Cc1ccccc1OCC(O)CN1CCC(Cn2cccn2)CC1", "note": "(configuration not stated)", "INHIBITION": 33.22},
      {"smiles": "CC(=O)N1CC(C)CN(C(=O)c2cccnc2C)c2ccccc21", "note": "(configuration not stated)", "INHIBITION": -5.98}
    ]}
  ]
}
